Consider four molecules from ChEMBL document CHEMBL3988442, “University of Dundee, Small-Polar-MMV Screening Library” (2021).

For some of these results: Entries with a potency or affinity are not part of this list.

Set-up in all cases: scale not given: direction of the effect not stated beside the values
Experiment [1] has as its target Protein translocase subunit SecA (Escherichia coli (strain K12)) (UniProt P10408). As to the kind of experiment: Assay to Identify E. coli SecA ATPase Inhibitors. Format: functional. The settings on record: 30 µM.
For experiment [2], the target named is T1, Ubiquitin-activating enzyme e1, putative (Leishmania donovani (strain BPK282A1)) (UniProt E9BSI1).
T1 sequence (whole entry): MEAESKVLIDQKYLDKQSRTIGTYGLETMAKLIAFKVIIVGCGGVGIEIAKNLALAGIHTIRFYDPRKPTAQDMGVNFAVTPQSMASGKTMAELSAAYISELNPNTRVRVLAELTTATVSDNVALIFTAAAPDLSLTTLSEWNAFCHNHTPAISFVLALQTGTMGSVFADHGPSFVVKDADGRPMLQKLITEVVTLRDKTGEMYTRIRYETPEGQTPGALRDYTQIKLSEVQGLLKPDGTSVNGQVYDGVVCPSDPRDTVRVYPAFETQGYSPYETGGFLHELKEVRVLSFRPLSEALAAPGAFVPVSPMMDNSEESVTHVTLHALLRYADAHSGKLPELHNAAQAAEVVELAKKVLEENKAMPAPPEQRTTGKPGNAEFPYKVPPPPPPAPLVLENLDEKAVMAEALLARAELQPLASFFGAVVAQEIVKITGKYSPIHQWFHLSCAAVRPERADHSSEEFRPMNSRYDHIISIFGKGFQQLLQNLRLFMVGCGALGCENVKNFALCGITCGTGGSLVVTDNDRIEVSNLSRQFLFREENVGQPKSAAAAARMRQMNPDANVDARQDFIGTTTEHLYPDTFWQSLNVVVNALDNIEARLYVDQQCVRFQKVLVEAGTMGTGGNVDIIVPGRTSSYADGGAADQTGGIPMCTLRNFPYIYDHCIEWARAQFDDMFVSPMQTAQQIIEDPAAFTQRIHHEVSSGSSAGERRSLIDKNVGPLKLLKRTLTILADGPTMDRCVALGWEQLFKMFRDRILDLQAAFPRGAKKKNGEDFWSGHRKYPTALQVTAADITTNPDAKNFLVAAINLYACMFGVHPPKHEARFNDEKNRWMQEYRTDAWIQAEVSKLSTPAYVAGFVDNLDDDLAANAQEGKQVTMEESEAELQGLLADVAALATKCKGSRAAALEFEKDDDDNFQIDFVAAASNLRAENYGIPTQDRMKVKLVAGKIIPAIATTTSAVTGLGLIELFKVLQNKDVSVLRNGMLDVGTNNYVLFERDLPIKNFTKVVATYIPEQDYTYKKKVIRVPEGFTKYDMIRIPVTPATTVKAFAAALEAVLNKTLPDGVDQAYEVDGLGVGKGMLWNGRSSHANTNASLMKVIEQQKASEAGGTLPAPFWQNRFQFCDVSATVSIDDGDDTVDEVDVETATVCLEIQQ
As to the kind of experiment: Leishmania donovani Ubiquitin Activating Enzyme (LdE1). Format: functional. The settings on record: 30 µM.

For experiment [3], the target named is Sialic acid-binding Ig-like lectin 9 (Homo sapiens) (UniProt Q9Y336). The experiment can be described thus: Hs-Siglec9 ALPHAscreen SOP 20170721. Particulars: 10 µM.
Sialic acid-binding Ig-like lectin 9 (Homo sapiens), sequence (Q9Y336 whole entry): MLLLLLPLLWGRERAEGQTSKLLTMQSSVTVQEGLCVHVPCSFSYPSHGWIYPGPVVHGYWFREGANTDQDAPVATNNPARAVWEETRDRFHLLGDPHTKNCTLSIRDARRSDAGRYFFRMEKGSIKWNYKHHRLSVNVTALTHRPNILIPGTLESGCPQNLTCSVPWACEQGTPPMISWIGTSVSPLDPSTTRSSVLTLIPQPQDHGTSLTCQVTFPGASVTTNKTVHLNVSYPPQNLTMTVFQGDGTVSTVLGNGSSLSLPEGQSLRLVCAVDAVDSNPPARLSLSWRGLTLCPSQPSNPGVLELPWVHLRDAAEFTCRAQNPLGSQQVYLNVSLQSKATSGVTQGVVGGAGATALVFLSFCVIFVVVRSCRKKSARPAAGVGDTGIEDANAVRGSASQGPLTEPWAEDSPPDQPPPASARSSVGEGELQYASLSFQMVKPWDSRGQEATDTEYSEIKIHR
Another experiment deals with Trypanosoma cruzi. As to the kind of experiment: Trypanosoma cruzi phosphomannomutase and mannose-1-phosphate guanylyltransferase assay. Format: functional. The settings on record: 10 µM.
Experiment [4] has as its target T2, Arginase-2, mitochondrial (Homo sapiens) (UniProt P78540).
T2 sequence (whole entry): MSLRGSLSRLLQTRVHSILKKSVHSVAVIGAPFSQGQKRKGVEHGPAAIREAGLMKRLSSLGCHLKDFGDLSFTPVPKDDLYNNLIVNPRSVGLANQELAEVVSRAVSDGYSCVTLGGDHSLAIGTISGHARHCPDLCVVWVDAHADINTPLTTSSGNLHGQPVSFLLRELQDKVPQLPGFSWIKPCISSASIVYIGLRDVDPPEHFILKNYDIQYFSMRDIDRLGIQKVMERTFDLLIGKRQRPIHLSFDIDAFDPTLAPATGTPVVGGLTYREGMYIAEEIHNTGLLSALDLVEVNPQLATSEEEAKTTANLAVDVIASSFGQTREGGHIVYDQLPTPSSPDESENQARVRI
As to the kind of experiment: in vitro enzyme assay to detect the production of urea directly proportional to the activity of Arginase II. Note: in the data most compounds retested in dose-response had high values. Format: functional. The settings on record: 33.3 µM.

The target of experiment [5] is T3, Proteasome subunit beta (Trypanosoma cruzi) (UniProt O96673).
T3 sequence (whole entry): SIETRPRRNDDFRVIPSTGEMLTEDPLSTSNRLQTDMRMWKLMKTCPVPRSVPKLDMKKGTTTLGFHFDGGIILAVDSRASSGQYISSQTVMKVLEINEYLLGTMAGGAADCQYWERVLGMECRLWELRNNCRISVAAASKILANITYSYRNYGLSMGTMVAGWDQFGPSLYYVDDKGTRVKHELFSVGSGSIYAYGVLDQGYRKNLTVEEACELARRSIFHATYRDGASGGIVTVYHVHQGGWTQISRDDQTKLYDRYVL
As to the kind of experiment: Trypanosoma cruzi proteasome chymotrypsin-like activity (TcProtChymo) assay. Note: in the data most compounds retested in dose-response had high values. Format: functional. Particulars: 9.37 µM.

A further experiment is filed under the species Homo sapiens. The experiment can be described thus: To identify inhibition of the IFN signalling (Jak-Stat) pathway via expression of an eGFP reporter gene under the control of an IFN-stimulated response element (ISRE) containing MxA promoter. Format: functional. Particulars: 30 µM.
Experiment [6] addresses T4, Tyrosyl-tRNA synthetase, putative (Trypanosoma cruzi (strain CL Brener)) (UniProt Q4DSP6).
T4 sequence (whole entry): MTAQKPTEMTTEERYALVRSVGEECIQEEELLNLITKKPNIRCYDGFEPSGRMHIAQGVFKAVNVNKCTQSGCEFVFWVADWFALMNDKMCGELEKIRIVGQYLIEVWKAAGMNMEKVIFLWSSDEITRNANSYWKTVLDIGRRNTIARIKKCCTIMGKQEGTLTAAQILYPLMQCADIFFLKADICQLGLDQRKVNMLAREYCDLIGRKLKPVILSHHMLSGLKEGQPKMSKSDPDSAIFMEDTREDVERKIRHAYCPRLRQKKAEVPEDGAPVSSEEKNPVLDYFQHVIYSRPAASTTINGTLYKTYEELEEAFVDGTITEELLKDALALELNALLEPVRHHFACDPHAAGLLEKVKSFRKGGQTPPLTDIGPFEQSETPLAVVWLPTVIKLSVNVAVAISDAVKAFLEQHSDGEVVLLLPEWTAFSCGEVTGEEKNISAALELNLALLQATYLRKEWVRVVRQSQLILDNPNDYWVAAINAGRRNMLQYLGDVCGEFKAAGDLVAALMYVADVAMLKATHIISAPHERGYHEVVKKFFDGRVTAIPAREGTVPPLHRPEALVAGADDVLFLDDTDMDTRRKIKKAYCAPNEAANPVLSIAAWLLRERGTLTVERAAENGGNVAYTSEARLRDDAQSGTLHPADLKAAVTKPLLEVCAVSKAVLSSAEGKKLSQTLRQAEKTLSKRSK
As to the kind of experiment: Trypanosoma cruzi tyrosyl tRNA synthetase (TcYRS) _High Tyrosine SOP. Note: in the data most compounds retested in dose-response had high values. Format: functional. Particulars: 30 µM.

Experiment [7] addresses T4, Tyrosyl-tRNA synthetase, putative (Trypanosoma cruzi (strain CL Brener)). As to the kind of experiment: Trypanosoma cruzi tyrosyl tRNA synthetase (TcYRS) SOP. Format: functional. Particulars: 30 µM.
Experiment [8] addresses Chromo domain-containing protein 1 (Saccharomyces cerevisiae (strain ATCC 204508 / S288c) (Baker's yeast)) (UniProt P32657). The experiment can be described thus: ScCHD-1 Enzyme Inhibition Assay. Note: in the data most compounds retested in dose-response had high values. Format: functional. The settings on record: 30 µM.

Protein translocase subunit SecA (Escherichia coli (strain K12)), sequence (P10408 whole entry): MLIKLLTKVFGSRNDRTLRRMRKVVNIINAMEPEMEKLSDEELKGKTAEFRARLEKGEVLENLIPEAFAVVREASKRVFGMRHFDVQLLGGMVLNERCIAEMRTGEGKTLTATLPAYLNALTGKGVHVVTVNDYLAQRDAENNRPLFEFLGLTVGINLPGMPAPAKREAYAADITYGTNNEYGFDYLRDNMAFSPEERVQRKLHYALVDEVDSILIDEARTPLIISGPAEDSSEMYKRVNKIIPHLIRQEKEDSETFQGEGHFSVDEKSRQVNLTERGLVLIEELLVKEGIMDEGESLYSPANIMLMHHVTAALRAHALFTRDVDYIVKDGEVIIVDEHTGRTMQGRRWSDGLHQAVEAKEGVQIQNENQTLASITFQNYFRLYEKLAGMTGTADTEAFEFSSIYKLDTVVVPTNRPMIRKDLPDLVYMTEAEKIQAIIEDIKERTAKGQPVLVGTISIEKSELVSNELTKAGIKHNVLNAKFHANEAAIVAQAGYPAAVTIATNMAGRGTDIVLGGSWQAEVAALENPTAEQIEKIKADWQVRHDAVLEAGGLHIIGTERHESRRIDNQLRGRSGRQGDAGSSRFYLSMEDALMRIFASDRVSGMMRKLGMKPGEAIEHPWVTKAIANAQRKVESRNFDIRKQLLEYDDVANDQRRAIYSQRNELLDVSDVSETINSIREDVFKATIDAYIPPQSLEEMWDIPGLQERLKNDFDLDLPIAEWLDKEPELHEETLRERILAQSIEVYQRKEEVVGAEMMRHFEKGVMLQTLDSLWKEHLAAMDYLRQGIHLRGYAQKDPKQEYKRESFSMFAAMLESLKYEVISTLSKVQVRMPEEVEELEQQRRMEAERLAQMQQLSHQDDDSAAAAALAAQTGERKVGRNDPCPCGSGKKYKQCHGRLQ
Chromo domain-containing protein 1 (Saccharomyces cerevisiae (strain ATCC 204508 / S288c) (Baker's yeast)), sequence (P32657 whole entry, the tested form may be a part): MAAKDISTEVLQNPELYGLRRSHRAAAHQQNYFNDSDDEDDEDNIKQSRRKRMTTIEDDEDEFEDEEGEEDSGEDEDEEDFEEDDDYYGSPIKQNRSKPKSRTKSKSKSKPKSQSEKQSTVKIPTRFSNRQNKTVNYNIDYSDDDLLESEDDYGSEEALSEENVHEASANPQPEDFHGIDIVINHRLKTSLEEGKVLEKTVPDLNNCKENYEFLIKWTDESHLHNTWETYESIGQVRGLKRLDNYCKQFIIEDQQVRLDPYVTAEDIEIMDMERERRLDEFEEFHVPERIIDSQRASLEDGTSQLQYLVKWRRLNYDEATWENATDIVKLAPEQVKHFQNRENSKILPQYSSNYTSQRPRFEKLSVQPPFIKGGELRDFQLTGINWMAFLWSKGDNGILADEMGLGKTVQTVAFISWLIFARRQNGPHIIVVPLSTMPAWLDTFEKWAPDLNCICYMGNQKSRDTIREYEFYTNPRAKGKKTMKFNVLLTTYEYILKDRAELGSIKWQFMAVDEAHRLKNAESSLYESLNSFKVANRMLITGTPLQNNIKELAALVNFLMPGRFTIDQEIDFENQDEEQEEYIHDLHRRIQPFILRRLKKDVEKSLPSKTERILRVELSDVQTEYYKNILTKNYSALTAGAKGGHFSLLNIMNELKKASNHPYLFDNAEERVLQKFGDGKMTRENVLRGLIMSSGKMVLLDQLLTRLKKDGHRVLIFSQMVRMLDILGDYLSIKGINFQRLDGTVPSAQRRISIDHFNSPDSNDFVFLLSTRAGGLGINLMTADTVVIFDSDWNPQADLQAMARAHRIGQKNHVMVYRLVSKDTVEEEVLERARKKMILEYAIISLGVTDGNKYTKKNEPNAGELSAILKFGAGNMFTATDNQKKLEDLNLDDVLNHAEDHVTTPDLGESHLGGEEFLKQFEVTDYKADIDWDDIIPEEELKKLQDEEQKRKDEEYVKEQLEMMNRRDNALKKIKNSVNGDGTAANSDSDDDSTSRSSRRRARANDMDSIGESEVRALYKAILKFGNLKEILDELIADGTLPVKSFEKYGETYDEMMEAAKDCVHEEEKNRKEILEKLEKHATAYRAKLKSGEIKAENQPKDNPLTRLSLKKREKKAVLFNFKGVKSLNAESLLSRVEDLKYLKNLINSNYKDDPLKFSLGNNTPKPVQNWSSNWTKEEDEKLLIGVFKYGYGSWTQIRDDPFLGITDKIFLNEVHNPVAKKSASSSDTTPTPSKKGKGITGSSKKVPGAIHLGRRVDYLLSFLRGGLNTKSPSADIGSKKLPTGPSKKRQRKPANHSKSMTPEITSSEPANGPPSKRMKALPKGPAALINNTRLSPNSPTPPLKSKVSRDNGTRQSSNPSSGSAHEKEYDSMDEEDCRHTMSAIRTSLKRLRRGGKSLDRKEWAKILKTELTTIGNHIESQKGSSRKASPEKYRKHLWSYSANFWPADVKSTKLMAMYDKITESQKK

As to `NCc1cn(-c2ccccc2C(=O)NCc2cccc(Cl)c2)cn1`, the Percent Effect was 0.846% in [1]; 9.33% in experiment [2]; -1.67% in experiment [3]; -7.3% with Trypanosoma cruzi; 1.33% in [4]; 6.4% in [5]. Further, the Percent Effect was -3.19% in the experiment filed under Homo sapiens, 3.17% in experiment [6], 12.5% in experiment [7] and -24.5% in [8].
With `Cc1cc(-c2nn(C)c(Cl)c2CN2Cc3ccccc3C(O)C2)no1` (stereo not given), the Percent Effect in experiment [1] was -0.14%; in experiment [2], 24.3%; in [3], 18.2%; with Trypanosoma cruzi it was 11.2%; in experiment [4], 20.6%; in [5], 6.34%. The Percent Effect is 47.5% in the experiment filed under Homo sapiens, 3.72% in experiment [6], 4.88% in [7] and -1.98% in [8].
Regarding `Cc1noc(C2CCN(C(=O)CCNS(C)(=O)=O)CC2)n1`, the Percent Effect in [1] was -2.97%; in experiment [2], 10.3%; in [3], 4.81%; in the experiment on Trypanosoma cruzi, 3.47%; in [4], 3.69%; in [5], 5.89%. Also, the Percent Effect was 3.03% in the experiment filed under Homo sapiens, 4.31% in [6], 18.1% in experiment [7] and -0.743% in experiment [8].
Take `CC(C)OCCN(C)C(C)c1cccc(S(N)(=O)=O)c1` (stereo not given): the Percent Effect in [1] is -5.89%; in experiment [2] it was 7.79%; in experiment [3] it was -5.22%; in the experiment on Trypanosoma cruzi, -3.36%; in [4], 2.66%; in experiment [5] it was 1.05%. The Percent Effect in the experiment listed under Homo sapiens was 15.1%; in experiment [6], -1.96%; in [7] it was -2.35%; in experiment [8], -1.17%.
